This passage reports Potency and outcome results from PubChem BioAssay (Tox21).

The nature of test [1]: qHTS assay to identify small molecule antagonists of the retinoid acid receptor (RAR) signaling pathway - cell viability counter screen (AID 1159551). Note: nearly all actives have a fitted effect of over 35% in size. Put shortly: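 Retinol-stimulated (1 uM final) C3RL4 cells, compound 6 h, 37 C; readout CellTiter-Glo luminescence (ATP) after 30 min RT incubation.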
(In qHTS, concentration-response curves come from the screen itself.)

The nature of test [2]: qHTS assay to identify small molecule antagonists of the retinoic acid receptor (RAR) signaling pathway (AID 1159552; note: nearly all actives have a fitted effect of over 50% in size). The method in brief: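 Luminescent RARE reporter read-out in C3RL4 cells: 6 hr co-treatment at 37 C of test compounds with retinol at 1 uM final. Cells plated overnight beforehand; luciferase reagent incubated 30 min at room temperature before reading.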
A short description of test [3]: qHTS assay to identify small molecule antagonists of the estrogen related receptor (ERR) signaling pathway from Tox21 library - cell viability counter screen (AID 1224834). Note: nearly all actives have a fitted effect of over 30% in size. Note: potency is the fitted concentration of half-maximal effect. Put shortly:
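After 17.5 h of compound exposure at 37 C, ERR cells are incubated with CellTiter-Fluor for 30 min and fluorescence intensity serves as the viability measure.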

The target in test [4] is Luciferin 4-monooxygenase (Photinus pyralis) (UniProt P08659). Description: qHTS assay to identify small molecule inhibitors of firefly luciferase (AID 1224835). Note: nearly all actives have a fitted effect of over 25% in size. Note: potency is the fitted concentration of half-maximal effect. The method in brief:
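Biochemical qHTS: compounds run as interplate titrations against purified firefly enzyme, with D-luciferin and ATP each at its KM concentration. Light output recorded by CCD imaging.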

Test [5] in a line: qHTS assay to identify small molecule agonists of the constitutive androstane receptor (CAR) signaling pathway - cell viability counter screen (AID 1224836). Note: series mostly up to about 92 µM; nearly all actives have a fitted effect of over 45% in size. The method in brief: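 Cell viability multiplexed with the CAR agonist screen: CellTiter-Fluor fluorescence after 23 hr at 37 C. HepG2-CYP2B6-hCAR cells got compounds at 15 concentrations with PK11195 at 0.75 uM final.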

The nature of test [6]: qHTS assay to identify small molecule antagonists of the constitutive androstane receptor (CAR) signaling pathway - cell viability counter screen (AID 1224837). Note: series mostly up to about 92 µM; nearly all actives have a fitted effect of over 45% in size. The method in brief:
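Counter screen run in HepG2-CYP2B6-hCAR cells: 4 hr settle, compound titration (15 concentrations) with 50 nM CITCO, 23 hr at 37 C/5% CO2, CellTiter-Fluor fluorescence.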

The nature of test [7]: qHTS assay to identify small molecule antagonists of the estrogen related receptor signaling pathway with the pleiotropic PPARgamma coactivator (PGC) from Tox21 10K library - cell viability counter screen (AID 1224840; active = well fitted cell-killing curve with a large enough effect in the repeat runs, not every such curve was filed as active; note: nearly all actives have a fitted effect of over 40% in size). The method in brief:
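Following seeding of 2,000 PGC/ERR cells/well and 6 hours' incubation, test compounds were delivered in DMSO. The plates then sat 17.5 hours at 37 C before a fluorogenic live-cell protease reagent (CellTiter-Fluor) was read after 30 min.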

Test [8] is described as follows: qHTS assay to identify small molecule agonists of the hypoxia (HIF-1) signaling pathway - cell viability counter screen (AID 1224844; calls by dose curve; note: nearly all actives have a fitted effect of over 50% in size; note: potency is the fitted concentration of half-maximal effect). The method in brief:
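Cells (HRE-bla ME-180, 2,000 per well) sat 5 hrs at 37C, got compound for 17 hrs, were read for CCF4-AM FRET, and were finally lysed with CellTiter-Glo for a 30 min room-temperature luminescence read.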

Test [9] in a line: qHTS assay to identify small molecule agonists of the retinoic acid receptor (RAR) signaling pathway (AID 1159553). Note: potency is the fitted concentration of half-maximal effect. Put shortly:
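Reporter readout comes from luciferase under RARE control in C3RL4 cells; compound exposure lasts 6 hr at 37 C in 5% CO2, and luminescence is recorded following a 30 min room-temperature incubation with reagent.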

Test [10] addresses Nuclear receptor subfamily 1 group I member 3 (Homo sapiens) (UniProt Q14994). Description: qHTS assay to identify small molecule antagonists of the constitutive androstane receptor (CAR) signaling pathway (AID 1224838).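 Note: HepG2 cells stably expressing hCAR with CYP2B6 luciferase reporter stimulated by CITCO; nearly all actives have a fitted effect of over 40% in size.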 The method in brief:
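Cell line: HepG2 double-stable for hCAR and CYP2B6-2.2kb reporter. Agonist: CITCO, 50 nM final. Compounds: 15 concentrations, 24 h, 37 C. Detection: ONE-Glo luminescence.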

Test [11] is described as follows: qHTS assay to identify small molecule antagonists of the estrogen related receptor signaling pathway with the pleiotropic PPARgamma coactivator (PGC) from Tox21 10K library (AID 1224841; call rule not given here; note: actives are mostly falling curves and most rising ones were filed inactive; nearly all actives have a fitted effect of over 50% in size; note: potency is the fitted concentration of half-maximal effect). Put shortly: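 qHTS antagonist format: PGC/ERR cells, 2k/well, compound in DMSO by pin transfer after 6 h attachment, 18 h treatment at 37 C, One-Glo luminescence read at 30 min.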

In test [12] the target is Thyrotropin receptor (Homo sapiens) (UniProt P16473). Description: qHTS assay to identify small molecule agonists of the thyroid stimulating hormone receptor (TSHR) signaling pathway (AID 1224843; calls by dose curve; note: nearly all actives have a fitted effect of over 45% in size; note: potency is the fitted concentration of half-maximal effect). Put shortly: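 Steps: seed 800 TSHR-HEK293 cells per well; add test compound and hold 30 min at ambient temperature; dispense cAMP-d2 then anti-cAMP cryptate; incubate 1 h at ambient; measure fluorescence intensity.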

The target in test [13] is Nuclear receptor subfamily 1 group I member 3 (Homo sapiens) (UniProt Q14994). The experiment in a line: qHTS assay to identify small molecule agonists of the constitutive androstane receptor (CAR) signaling pathway (AID 1224839).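 Note: HepG2 cells stably carrying human CAR and a CYP2B6 luciferase reporter; series mostly up to about 92 µM; nearly all actives have a fitted effect of over 15% in size.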 The method in brief:
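Luminescent ONE-Glo read-out after 24 hr, 37 C exposure of double-stable HepG2-CYP2B6-hCAR reporter cells to a 15-point compound series, in the presence of 0.75 uM PK11195 (final).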

The nature of test [14]: qHTS assay to identify small molecule antagonists of the estrogen related receptor (ERR) signaling pathway - cell viability counter screen (AID 1224818). Note: series mostly up to about 46 µM. The method in brief:
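After a 6 h pre-incubation, ERR cells were dosed by pin tool with compounds, positive/negative controls or DMSO alone. Following 17.5 h at 37 C and 30 min with CellTiter-Fluor, fluorescence was recorded.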

Test [15] in a line: qHTS assay to identify small molecule antagonists of the estrogen related receptor (ERR) signaling pathway (AID 1224819;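 note: luminescence from an ERR-driven luciferase reporter measured with One-Glo reagent; series mostly up to about 46 µM; nearly all actives have a fitted effect of over 50% in size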). Put shortly: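 Luminescence readout (One-Glo, 30 min, RT) of ERR cell line after 18 h compound exposure at 37 C; cells seeded 2,000/well, pre-incubated 6 h, compounds pinned from DMSO stocks.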
A short description of test [16]: qHTS assay to identify small molecule agonists of the estrogen related receptor (ERR) signaling pathway (AID 1224820). Put shortly:
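Quantitative HTS of the LOPAC library used NTP ERR reporter cells treated 18 h at 37 C. Signal is luminescence after One-Glo addition and a 30 min room-temperature incubation.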

Test [17] can be described thus: qHTS assay to identify small molecule antagonists of the estrogen related receptor signaling pathway with the pleiotropic PPARgamma coactivator (PGC) cell viability counter screen (AID 1224822; note: series mostly up to about 46 µM). The method in brief: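 PGC/ERR cells were plated at 2,000 per well and allowed 6 h to settle before compound addition. Following 17.5 h at 37 C, CellTiter-Fluor reagent was added and fluorescence was read 30 min later.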

A short description of test [18]: qHTS assay to identify small molecule agonists of the estrogen related receptor signaling pathway with the pleiotropic PPARgamma coactivator (PGC) (AID 1224823). Put shortly: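 Cell-based luciferase assay in the NTP-supplied PGC/ERR line, 2,000 cells/well; 18 h compound exposure at 37 C, luminescence after One-Glo.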
Test [19] is described as follows: qHTS assay to identify small molecule agonists of the estrogen related receptor signaling pathway with the pleiotropic PPARgamma coactivator (PGC) from Tox21 10K library (AID 1224842). Note: nearly all actives have a fitted effect of over 15% in size. The method in brief:
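PGC/ERR reporter cell line, 2,000 cells per well, incubated 6 h at 37 C before 23 nL compound in DMSO was added. After 18 h at 37 C, One-Glo luminescence read following 30 min at room temperature.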

Records with an inconclusive call do not appear. A number with no mark means an inactive call. Activity calls are given as the source filed them. Unless noted, calls come from the whole dose curve; as a rule, active = well fitted curve in the direction sought with a large enough effect in the repeat runs; inconclusive = weak or mixed curves; inactive = no such curve, though single readings can be large; an effect the other way counts as inactive or inconclusive.

Chain of Thyrotropin receptor (Homo sapiens) (P16473 whole entry, looked up): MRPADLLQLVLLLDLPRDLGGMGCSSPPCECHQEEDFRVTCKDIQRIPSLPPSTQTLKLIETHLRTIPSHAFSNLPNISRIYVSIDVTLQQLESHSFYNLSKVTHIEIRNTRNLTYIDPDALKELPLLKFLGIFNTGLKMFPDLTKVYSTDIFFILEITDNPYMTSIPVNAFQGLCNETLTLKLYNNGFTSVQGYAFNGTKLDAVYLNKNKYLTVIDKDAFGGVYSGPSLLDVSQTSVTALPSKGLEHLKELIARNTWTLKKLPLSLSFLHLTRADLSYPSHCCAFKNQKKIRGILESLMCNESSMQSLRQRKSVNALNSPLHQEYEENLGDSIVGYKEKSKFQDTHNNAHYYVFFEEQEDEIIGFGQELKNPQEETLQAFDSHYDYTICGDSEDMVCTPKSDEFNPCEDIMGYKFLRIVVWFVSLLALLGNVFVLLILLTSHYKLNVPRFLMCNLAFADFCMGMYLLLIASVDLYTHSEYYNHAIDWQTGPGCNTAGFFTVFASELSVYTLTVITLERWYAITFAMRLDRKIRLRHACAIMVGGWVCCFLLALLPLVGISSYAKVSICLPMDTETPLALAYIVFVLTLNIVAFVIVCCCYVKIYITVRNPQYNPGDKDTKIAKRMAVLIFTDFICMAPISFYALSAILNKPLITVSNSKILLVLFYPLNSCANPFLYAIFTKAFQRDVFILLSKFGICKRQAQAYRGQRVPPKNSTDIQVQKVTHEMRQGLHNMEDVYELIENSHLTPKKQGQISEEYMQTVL
Chain of Nuclear receptor subfamily 1 group I member 3 (Homo sapiens) (Q14994 whole entry, looked up): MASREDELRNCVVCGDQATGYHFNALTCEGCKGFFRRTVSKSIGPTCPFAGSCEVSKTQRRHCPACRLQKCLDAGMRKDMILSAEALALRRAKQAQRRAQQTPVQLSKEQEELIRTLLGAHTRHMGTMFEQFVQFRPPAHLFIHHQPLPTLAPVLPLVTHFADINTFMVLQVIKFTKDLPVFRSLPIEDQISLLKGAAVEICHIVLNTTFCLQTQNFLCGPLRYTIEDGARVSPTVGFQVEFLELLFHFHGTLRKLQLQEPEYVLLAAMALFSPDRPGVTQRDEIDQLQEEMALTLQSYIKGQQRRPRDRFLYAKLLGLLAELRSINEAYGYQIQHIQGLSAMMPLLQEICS
Chain of Luciferin 4-monooxygenase (Photinus pyralis) (P08659 whole entry, looked up): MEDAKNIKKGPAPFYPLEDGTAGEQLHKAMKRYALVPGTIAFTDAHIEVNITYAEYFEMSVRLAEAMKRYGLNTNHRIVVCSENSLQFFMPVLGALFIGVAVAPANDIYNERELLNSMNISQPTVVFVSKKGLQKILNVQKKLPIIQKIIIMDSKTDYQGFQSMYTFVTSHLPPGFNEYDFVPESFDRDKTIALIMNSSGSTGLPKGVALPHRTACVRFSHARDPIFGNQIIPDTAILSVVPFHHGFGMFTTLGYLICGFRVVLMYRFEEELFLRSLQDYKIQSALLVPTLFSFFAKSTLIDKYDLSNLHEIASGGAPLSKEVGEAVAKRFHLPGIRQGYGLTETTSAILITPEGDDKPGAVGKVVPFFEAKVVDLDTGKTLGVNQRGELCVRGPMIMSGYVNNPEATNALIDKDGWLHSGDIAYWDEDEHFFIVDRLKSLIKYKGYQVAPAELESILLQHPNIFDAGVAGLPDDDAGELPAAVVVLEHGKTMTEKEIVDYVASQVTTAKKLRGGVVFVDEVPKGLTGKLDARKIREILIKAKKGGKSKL

Consider `CCCCOC(=O)c1ccccc1N`, for which the Potency result in test [1], in test [2], in test [3], in test [5], in test [6] and in [7] was “inactive” each time. For the same molecule, the Potency entry in [8] is “inactive”. For the same molecule, the Potency in test [4] was 40.1 µM (active).
As for `C[C@H]1CCC[C@H](O)CCCCCc2cc(O)cc(O)c2C(=O)O1`, the Potency entry in test [1], in test [2], in [9], in [4], in test [5] and in [10] was “inactive” in each case. The Potency entry in [12] and in test [8] was “inactive” each time. Also, the Potency in test [3] was 61.6 µM (active); in test [11] it was 54.9 µM (active).
As to `CC(Oc1ccc(Oc2ncc(C(F)(F)F)cc2Cl)cc1)C(=O)O` (centres undefined), the Potency result in test [1], in [2], in [9], in test [3], in test [4] and in [5] was “inactive” in each case. The Potency result in test [6], in [13], in test [7] and in [12] was “inactive” each time. Besides, the values for the Potency in [11] and in test [8] were 27.3 µM (active) and 15.5 µM (active), respectively.
For the molecule `CC(=O)[C@H]1CC[C@H]2[C@@H]3CC[C@H]4C[C@H](O)CC[C@]4(C)[C@H]3C(=O)C[C@]12C`, the Potency result in test [1], in [2], in test [9], in [3], in test [4] and in [5] was “inactive” throughout. Moreover, the Potency entry in [6], in [13] and in [7] was “inactive” throughout. The call in test [14], in [15], in [16], in test [17] and in test [18] was inactive.
Consider `CCN(CC)C(=O)[C@@H]1C=C2c3cccc4[nH]cc(c34)C[C@H]2N(C)C1`, for which the Potency entry in test [1], in [2], in test [9], in [4], in test [10] and in test [13] was “inactive” each time. For the same molecule, in [8], the Potency result was “inactive”. Moreover, in test [3], the Potency is 80 µM (active). The molecule was called inactive in [19].
`C1CCC(C2CCCCC2)CC1`: the Potency entry in test [1], in test [2], in test [9], in test [3], in test [4] and in test [5] was “inactive” throughout. Also, the Potency result in [6], in test [10], in test [13], in [7], in test [11] and in test [12] was “inactive” throughout. In test [19], the result was inactive. The Potency in test [8] is 21.9 µM (active).
With `C(CCOCC1CO1)COCC1CO1` (centres undefined), the Potency entry in test [1], in [2], in test [9], in [3], in [4] and in test [5] was “inactive” each time. The Potency entry in test [6], in test [10], in test [13], in test [7] and in [12] was “inactive” each time.
As for `CNC(=O)N(C)c1nc2ccccc2s1`, the Potency entry in test [2], in [3], in [5], in [6], in test [10] and in test [7] was “inactive” in each case. The Potency result in test [11] and in test [12] was “inactive” throughout. In addition, the figures for the Potency in test [9] and in test [4] were 2.43 µM (active) and 35.6 µM (active), respectively.
`COc1cc(C[C@@H](C)N)c(OC)cc1C`: the Potency result in [1], in [3], in [4], in test [5], in [6] and in test [10] was “inactive” throughout. Further, the Potency entry in [7], in [11], in [12] and in test [8] was “inactive” throughout. In addition, the outcome in [19] was inactive.
As to `CN1CCC(N(Cc2ccccc2)c2ccccc2)CC1`, the Potency entry in test [3], in test [4], in [5], in test [6], in test [10] and in test [13] was “inactive” each time. The Potency result in test [7] and in [8] was “inactive” throughout. In addition, the Potency in test [12] was 13.3 µM (active).
Regarding `CN/C(=N\[N+](=O)[O-])NCC1CCOC1` (centres undefined), the Potency entry in test [1], in test [3], in test [5], in test [6], in test [13] and in test [7] was “inactive” in each case. Moreover, the Potency entry in test [12] and in test [8] was “inactive” throughout.
`CC(C(O)c1ccccc1)N(C)C/C=C/c1ccccc1` (centres undefined): the Potency entry in [9], in test [3], in [4], in [5], in test [6] and in [7] was “inactive” each time. In addition, the Potency entry in test [12] and in test [8] was “inactive” in each case.
